Measured values from PubChem BioAssay (NCATS).
Records with an inconclusive call do not appear. Active and inactive are the calls of the source. Unless noted, calls follow the shape of the dose curve; as a rule, active = well fitted curve in either direction with a large enough effect (not every such curve was filed as active); inconclusive = small, poorly fitted or top-dose-only effect, or another doubt; inactive = flat fitted curve, though single readings scatter.

How the values were obtained:
[1] = molecular target: Lysosomal acid glucosylceramidase (Homo sapiens) (UniProt P04062); experiment: Glucocerebrosidase-p2 (AID 348; in the data active = potency below about 10 µM; also: potency is read from the fitted curve at half-maximal effect); conditions: purified GBA, blue fluorogenic substrate, 40 min
Chain of Lysosomal acid glucosylceramidase (Homo sapiens) (P04062 whole entry, looked up): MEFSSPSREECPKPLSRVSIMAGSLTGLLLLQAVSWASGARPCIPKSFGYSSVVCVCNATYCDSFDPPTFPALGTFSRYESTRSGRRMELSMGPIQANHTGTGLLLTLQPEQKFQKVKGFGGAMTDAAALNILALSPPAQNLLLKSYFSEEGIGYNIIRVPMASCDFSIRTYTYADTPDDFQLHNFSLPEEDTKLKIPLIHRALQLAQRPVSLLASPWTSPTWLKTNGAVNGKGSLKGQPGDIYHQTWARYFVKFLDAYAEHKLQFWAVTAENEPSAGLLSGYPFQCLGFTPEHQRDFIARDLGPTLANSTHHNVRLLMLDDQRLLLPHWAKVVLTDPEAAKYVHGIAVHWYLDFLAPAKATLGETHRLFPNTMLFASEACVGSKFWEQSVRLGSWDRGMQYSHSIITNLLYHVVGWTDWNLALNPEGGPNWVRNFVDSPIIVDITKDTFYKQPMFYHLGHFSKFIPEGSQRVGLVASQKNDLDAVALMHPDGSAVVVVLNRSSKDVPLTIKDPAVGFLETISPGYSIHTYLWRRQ
Procedure, shortened: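 Normal human glucocerebrosidase (0.2 nM) with blue fluorogenic substrate (80 uM final) in citrate/phosphate pH 5.9 with 10mM sodium taurocholate, 0.01% tween-20; 40 min RT, NaOH/glycine stop; fluorescence Ex 365/Em 440; AC50 from a titration from 0.6 nM upwards.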

[2] = AP1 Signaling Pathway (AID 357); conditions: ME-180 AP-1-bla reporter, EGF-induced, beta-lactamase ratio, 5 h; at 7.69 µM (top of the series) unless noted;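 also: ME-180 reporter cells stimulated with EGF at its EC50 level; % is scaled to controls: 0 for no effect and ±100 for the full control effect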
Procedure, shortened: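 AP-1-bla ME-180 cells, Opti-MEM + 0.5% dialyzed FBS, plated overnight 37 °C. Cpd titration + EC50 EGF, 5 h 37 °C. CCF4 2.5 h RT; ex 405, em 460/530 ratio → %activity, AC50.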

[3] = NFAT Signaling Pathway (AID 444); conditions: Jurkat NFAT-bla M1, carbachol, beta-lactamase ratio, 5 h; at 7.69 µM (top of the series) unless noted;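 also: carbachol stimulus at about its EC50 of 1 µM final; % is scaled to controls: 0 for no effect and ±100 for the full control effect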
Procedure, shortened: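 Jurkat cells carrying an NFAT-driven β-lactamase reporter and co-transfected muscarinic M1 receptor were treated with compound plus carbachol (1 uM final, an EC50 level) for 5 h at 37 °C. CCF4 loading followed for 1 h at RT; 460/530 nm ratio gave %activity.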

[4] = Stat Signaling Pathway (AID 446); conditions: ME-180 (cervical carcinoma) SIE beta-lactamase reporter, IL-6 stimulated, 5 h; at 7.69 µM (top of the series) unless noted;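 also: ME-180 cervical cancer cells given 40 pM IL-6 alongside compound; SIE-controlled beta-lactamase reporter measured as 460/530 nm FRET emission ratio; % is scaled to controls: 0 for no effect and ±100 for the full control effect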
Procedure, shortened: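 FRET read-out (405 nm excitation, 460/530 nm emission) of a beta-lactamase reporter under a STAT-inducible element in ME-180 cervical carcinoma cells. Cells with compound receive 40 pM IL-6 for 5 h. Values are normalised to AC90 stimulation and AC90 JAK-inhibitor controls.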

[5] = molecular target: Glucocorticoid receptor (Homo sapiens) (UniProt P04150); experiment: GR-GFP Redistribution (AID 450;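 active = compounds whose dose series gives a full or clear partial fitted curve of increased nuclear translocation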; also: potency is read from the fitted curve at half-maximal effect); conditions: U2OS GR-GFP nuclear translocation, laser cytometry, 2 h
Chain of Glucocorticoid receptor (Homo sapiens) (P04150 whole entry, looked up, the tested form may be a part): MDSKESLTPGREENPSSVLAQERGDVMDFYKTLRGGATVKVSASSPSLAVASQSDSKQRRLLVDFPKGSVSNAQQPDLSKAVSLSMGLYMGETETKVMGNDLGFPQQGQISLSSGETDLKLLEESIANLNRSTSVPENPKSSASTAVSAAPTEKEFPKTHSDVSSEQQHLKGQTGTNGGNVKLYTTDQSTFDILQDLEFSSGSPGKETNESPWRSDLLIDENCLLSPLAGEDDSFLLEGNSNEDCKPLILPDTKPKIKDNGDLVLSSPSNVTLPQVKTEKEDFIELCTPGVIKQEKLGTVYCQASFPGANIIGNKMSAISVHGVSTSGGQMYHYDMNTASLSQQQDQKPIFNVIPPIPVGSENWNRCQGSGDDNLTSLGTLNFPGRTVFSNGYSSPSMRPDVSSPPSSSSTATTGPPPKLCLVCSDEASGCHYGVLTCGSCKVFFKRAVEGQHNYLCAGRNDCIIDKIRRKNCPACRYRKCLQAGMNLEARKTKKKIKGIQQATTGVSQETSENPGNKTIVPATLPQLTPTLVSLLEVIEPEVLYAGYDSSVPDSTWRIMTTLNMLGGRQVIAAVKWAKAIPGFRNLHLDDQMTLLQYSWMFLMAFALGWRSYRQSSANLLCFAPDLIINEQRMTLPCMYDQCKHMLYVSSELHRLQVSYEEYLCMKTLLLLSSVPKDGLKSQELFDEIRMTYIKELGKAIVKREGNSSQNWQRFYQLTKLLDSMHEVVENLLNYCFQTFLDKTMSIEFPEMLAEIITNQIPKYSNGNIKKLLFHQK

[6] = molecular target: Glucocorticoid receptor (Homo sapiens) (UniProt P04150); experiment: GR-EFC Redistribution (AID 451; calls by dose curve; also: potency is read from the fitted curve at half-maximal effect); conditions: CHO-K1 GR-EFC translocation, beta-gal luminescence, 2 h
Procedure, shortened: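 CHO-K1 cells stably expressing nuclear-localized β-gal enzyme acceptor and GR fused C-terminally to the enzyme donor fragment; ligand-driven nuclear translocation restores β-gal by complementation. Compounds titrated up to 46 uM final, 2 h at 37 °C; luminescence read.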

[7] = molecular target: Mitogen-activated protein kinase 10 (Mus musculus) (UniProt Q61831); experiment: JNK3 AlphaScreen Assay (AID 530); conditions: JNK3 lysate, c-Jun phosphorylation; series mostly up to 11.4 µM;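 also: kinase came from lysate of stimulated human HepG2 cells; signal reports phosphorylation of biotinylated GST-cJun 1-79 at Ser73 with 10 µM ATP; % is scaled to controls: 0 for no effect and ±100 for the full control effect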
Procedure, shortened: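 Phosphorylation of biotinylated GST-cJun(1-79) at Ser73 is measured by AlphaScreen proximity luminescence. Enzyme is JNK3 in HepG2 lysates activated with interleukin-1beta and tumor necrosis factor alpha; ATP is 10 uM final.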

[8] = molecular target: 3',5'-cyclic-AMP phosphodiesterase 4B (Homo sapiens) (UniProt Q07343); experiment: qHTS Assay for Inhibitors of PDE-IV (AID 607; active = well fitted activation curve with a large enough effect in the main read-out, with a control signal flat, not every such curve was filed as active; also: % of control where 0% means no effect); conditions: HEK293 ACTOne CNG channel cells, membrane potential fluorescence; series mostly up to 22.9 µM
Chain of 3',5'-cyclic-AMP phosphodiesterase 4B (Homo sapiens) (Q07343 whole entry, looked up): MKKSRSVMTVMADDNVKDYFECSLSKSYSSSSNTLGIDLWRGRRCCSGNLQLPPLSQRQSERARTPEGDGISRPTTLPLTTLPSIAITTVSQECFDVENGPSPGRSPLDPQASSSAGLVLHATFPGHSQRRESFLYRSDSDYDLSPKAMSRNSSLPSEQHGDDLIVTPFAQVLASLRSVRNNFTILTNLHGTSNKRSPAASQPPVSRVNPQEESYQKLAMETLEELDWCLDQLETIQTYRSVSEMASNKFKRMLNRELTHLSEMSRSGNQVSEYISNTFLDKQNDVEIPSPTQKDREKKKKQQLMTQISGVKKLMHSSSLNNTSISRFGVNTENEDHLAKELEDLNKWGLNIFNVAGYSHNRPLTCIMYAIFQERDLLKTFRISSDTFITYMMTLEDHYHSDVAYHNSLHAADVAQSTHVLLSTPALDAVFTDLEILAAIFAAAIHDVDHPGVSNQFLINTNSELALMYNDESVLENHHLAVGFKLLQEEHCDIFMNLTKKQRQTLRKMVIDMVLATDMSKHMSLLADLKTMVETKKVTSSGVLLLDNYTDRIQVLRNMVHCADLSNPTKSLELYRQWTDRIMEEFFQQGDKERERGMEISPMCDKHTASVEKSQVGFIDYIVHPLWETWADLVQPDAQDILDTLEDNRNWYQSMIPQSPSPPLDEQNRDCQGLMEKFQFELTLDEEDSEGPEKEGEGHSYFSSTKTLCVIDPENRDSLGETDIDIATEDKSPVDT
Procedure, shortened: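 Cell-based read-out of cAMP via a modified cyclic nucleotide-gated channel and membrane potential dye (535/590 nm) in HEK293 cells expressing PDE4 endogenously. Compounds tested up to 22.9 uM final; 100 uM RO 20-1724 reference.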

[9] = molecular target: Cytochrome P450 1A2 (Homo sapiens) (UniProt P05177); experiment: p450-cyp1a2 (AID 410; calls by dose curve; also: potency is read from the fitted curve at half-maximal effect); conditions: recombinant CYP1A2, luciferin-ME demethylation, luminescence; series mostly up to 11.4 µM
Chain of Cytochrome P450 1A2 (Homo sapiens) (P05177 whole entry, looked up): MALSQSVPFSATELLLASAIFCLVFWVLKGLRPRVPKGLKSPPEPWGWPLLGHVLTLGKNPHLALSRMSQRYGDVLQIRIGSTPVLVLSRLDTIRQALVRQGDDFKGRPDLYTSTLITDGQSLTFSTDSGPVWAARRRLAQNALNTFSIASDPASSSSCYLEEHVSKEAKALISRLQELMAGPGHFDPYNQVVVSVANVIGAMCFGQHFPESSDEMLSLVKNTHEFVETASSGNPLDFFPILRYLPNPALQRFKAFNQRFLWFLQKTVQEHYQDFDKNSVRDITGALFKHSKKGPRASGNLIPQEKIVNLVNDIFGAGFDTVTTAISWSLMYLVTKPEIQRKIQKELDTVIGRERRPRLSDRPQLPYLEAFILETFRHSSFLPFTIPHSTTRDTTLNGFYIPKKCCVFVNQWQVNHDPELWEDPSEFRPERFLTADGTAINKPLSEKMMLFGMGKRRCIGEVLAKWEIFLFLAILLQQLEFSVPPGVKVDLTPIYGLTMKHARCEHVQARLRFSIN
Procedure, shortened: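 Luminescent demethylation readout: Luciferin-ME (100uM, equal to Km) turned over by 20nM CYP1A2 for 60 min at room temperature after NADPH regeneration addition, following 10 min compound preincubation. Normalization used 57 uM furafylline as full inhibition.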

[10] = molecular target: Cytochrome P450 3A4 (Homo sapiens) (UniProt P08684); experiment: qHTS Assay for Activators of Cytochrome P450 3A4 (AID 885; active = well fitted curve in the direction sought with a large enough effect; an effect the other way counts as inactive or inconclusive; also: nearly all actives have a fitted effect of over 65% in size); conditions: recombinant CYP3A4, Luciferin-PPXE luminescence, 60 min; series mostly up to 11.4 µM
Chain of Cytochrome P450 3A4 (Homo sapiens) (P08684 whole entry, looked up): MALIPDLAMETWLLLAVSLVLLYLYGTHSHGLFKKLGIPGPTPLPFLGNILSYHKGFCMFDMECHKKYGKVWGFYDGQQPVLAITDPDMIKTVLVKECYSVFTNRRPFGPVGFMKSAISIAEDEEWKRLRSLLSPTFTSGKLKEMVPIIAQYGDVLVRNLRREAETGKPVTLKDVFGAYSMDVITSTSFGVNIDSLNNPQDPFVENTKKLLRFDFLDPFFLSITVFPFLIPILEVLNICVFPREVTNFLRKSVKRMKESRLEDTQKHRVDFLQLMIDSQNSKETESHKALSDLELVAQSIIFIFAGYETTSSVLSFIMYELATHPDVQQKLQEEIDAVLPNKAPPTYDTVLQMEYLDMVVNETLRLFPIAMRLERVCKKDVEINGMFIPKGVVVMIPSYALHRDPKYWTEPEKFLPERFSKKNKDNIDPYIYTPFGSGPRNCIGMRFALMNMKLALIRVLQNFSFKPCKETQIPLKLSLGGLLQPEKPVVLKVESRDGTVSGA
Procedure, shortened: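 Luminescent readout of luciferin formed from 25 uM Luciferin-PPXE (KM level) by 20 nM CYP3A4 in 200 mM KPO4, with 60 min NADPH-driven reaction at room temperature after 10 min compound exposure. Ketoconazole (57 uM) defined 100% inhibition.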

[11] = molecular target: ATP-dependent 6-phosphofructokinase (Trypanosoma brucei brucei) (UniProt O15648); experiment: qHTS Assay to Find Inhibitors of T. brucei phosphofructokinase: hit validation (AID 492961; active = well fitted curve in the direction sought with a large enough effect; an effect the other way counts as inactive or inconclusive); conditions: T. brucei PFK, ADP-Glo luminescence; series mostly up to 51.4 µM
Chain of ATP-dependent 6-phosphofructokinase (Trypanosoma brucei brucei) (O15648 whole entry, looked up): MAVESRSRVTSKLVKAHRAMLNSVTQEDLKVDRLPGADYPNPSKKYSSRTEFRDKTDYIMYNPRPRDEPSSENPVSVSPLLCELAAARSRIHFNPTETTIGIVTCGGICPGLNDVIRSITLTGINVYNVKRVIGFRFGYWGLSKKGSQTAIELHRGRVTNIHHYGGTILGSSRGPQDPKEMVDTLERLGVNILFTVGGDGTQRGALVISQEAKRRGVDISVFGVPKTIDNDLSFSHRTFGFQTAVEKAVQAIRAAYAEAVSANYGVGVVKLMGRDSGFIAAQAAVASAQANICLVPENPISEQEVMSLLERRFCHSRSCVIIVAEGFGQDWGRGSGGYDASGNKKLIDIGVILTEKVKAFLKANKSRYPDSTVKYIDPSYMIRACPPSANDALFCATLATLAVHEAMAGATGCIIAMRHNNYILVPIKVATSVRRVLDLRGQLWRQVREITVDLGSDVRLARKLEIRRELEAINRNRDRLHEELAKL
Procedure, shortened: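 PFK 1.25 nM, F6P 0.5 mM, ATP 0.1 mM, MgCl2 5 mM, 0.1 M TEA pH 8.0, Tween20 0.01%, BSA 0.1%; 45 min RT. ADP-Glo two-step detection, luminescence. qHTS titration; curve fitting with curve-class categorization.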

[12] = qHTS profiling for inhibitors of Plasmodium falciparum proliferation (AID 504749; active = well fitted curve in the direction sought with a large enough effect; an effect the other way counts as inactive or inconclusive;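 also: 0% = DMSO vehicle and full inhibition = artemisinin control; nearly all actives have a fitted effect of over 60% in size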); conditions: P. falciparum in erythrocytes, SYBR Green DNA, 72 h, at 28.7 µM (top of the series)
Procedure, shortened: (§1)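 Quantitative HTS: compounds pinned into medium, infected erythrocytes added (0.3% parasitemia, 2.5% hematocrit), 72 h culture at 37 C under 5% CO2. Saponin/Triton lysis with SYBR Green I, overnight RT, then fluorescence read.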

[13] = test system: AS120; experiment: as above; conditions: P. falciparum in erythrocytes, SYBR Green DNA, 72 h; series mostly up to 28.7 µM
Procedure, shortened: as §1

[14] = test system: ATS189; experiment: as above; conditions: P. falciparum in erythrocytes, SYBR Green DNA, 72 h; series mostly up to 28.7 µM
Procedure, shortened: as §1

[15] = test system: CP185; experiment: as above; conditions: P. falciparum in erythrocytes, SYBR Green DNA, 72 h; series mostly up to 28.7 µM
Procedure, shortened: as §1

[16] = test system: CP191; experiment: as above; conditions: P. falciparum in erythrocytes, SYBR Green DNA, 72 h; series mostly up to 28.7 µM
Procedure, shortened: as §1

[17] = test system: DIV30; experiment: as above; conditions: P. falciparum in erythrocytes, SYBR Green DNA, 72 h; series mostly up to 28.7 µM
Procedure, shortened: as §1

[18] = test system: HB3; experiment: as above; conditions: P. falciparum in erythrocytes, SYBR Green DNA, 72 h; series mostly up to 28.7 µM
Procedure, shortened: as §1

[19] = test system: TAB113; experiment: as above; conditions: P. falciparum in erythrocytes, SYBR Green DNA, 72 h; series mostly up to 28.7 µM
Procedure, shortened: as §1

[20] = test system: W2; experiment: as above; conditions: P. falciparum in erythrocytes, SYBR Green DNA, 72 h; series mostly up to 28.7 µM
Procedure, shortened: as §1

Cc1cccc(CNc2ncnc3[nH]ncc23)c1
inactive: Potency [1] > 11.4 µM | activity change, negative = inhibition [2] -1.11% | activity change, negative = inhibition [3] -3.71% | activity, negative = inhibition [4] -8.78% | Potency [5] > 46 µM | Potency [6] > 9.22 µM | Potency [7] | Potency [8]

Nc1nc2c(ncn2[C@H]2CC[C@@H](CO)O2)c(=O)n1C(=O)c1ccccc1
inactive: Potency [1] > 11.4 µM | activity change, negative = inhibition [2] 5.69% | activity change, negative = inhibition [3] -10.1% | activity, negative = inhibition [4] 0.604% | Potency [5] > 46 µM | Potency [6] > 9.22 µM | Potency [7]

COc1ccc(-c2nc3cnc(OC)nc3n(Cc3cccs3)c2=O)cc1
inactive: Potency [1] > 11.4 µM | activity change, negative = inhibition [2] 20.7% | activity change, negative = inhibition [3] 8.9% | activity, negative = inhibition [4] 14.3% | Potency [5] > 9.22 µM | Potency [6] > 46 µM | Potency [7]

COc1ccc2ccccc2c1/C=C\C(=O)c1ccccc1
inactive: Potency [1] > 11.4 µM | activity change, negative = inhibition [2] -15.4% | Potency [5] > 46 µM | Potency [6] > 9.22 µM | Potency [7] | Potency [8] | Potency [10]
active: Potency [9] 3.16 µM

Cc1onc(-c2c(F)cccc2Cl)c1C(=O)N[C@@H]1C(=O)N2[C@H]1SC(C)(C)[C@H]2C(=O)O
inactive: Potency [1] > 11.4 µM | activity change, negative = inhibition [2] -24% | activity change, negative = inhibition [3] 13.8% | activity, negative = inhibition [4] 5.59% | Potency [5] > 46 µM | Potency [6] > 9.22 µM | Potency [7] | Potency [8] | outcome [11] | activity, negative = inhibition ([12]; parasite line A) 1.43% | activity, negative = inhibition ([12]; parasite line B) 6.57% | Potency [13] | Potency [14] | Potency [15] | Potency [16] | Potency [17] | Potency [18] | Potency [19] | Potency [20]

CC(C)(CCC(C)(C)c1ccccc1)c1ccccc1
inactive: Potency [1] > 11.4 µM | activity change, negative = inhibition [2] -0.999% | activity change, negative = inhibition [3] 5.11% | activity, negative = inhibition [4] -2.84% | Potency [5] > 46 µM | Potency [6] > 9.22 µM | Potency [7]

CC(=O)O[C@H]1CC[C@]2(C)C(=CC[C@H]3[C@H]4C[C@H]5O[C@]6(CC[C@H](C)CN6)[C@H](C)[C@@H]5[C@]4(C)CC[C@@H]32)C1
inactive: Potency [1] > 11.4 µM | activity change, negative = inhibition [2] 13.4% | activity change, negative = inhibition [3] 0.916% | activity, negative = inhibition [4] 3.85% | Potency [5] > 46 µM | Potency [6] > 9.22 µM | Potency [7] | Potency [8]
